Data reported in article PMC5540273 (PLoS ONE, 2017).

tested on: CDK8; conditions: concentration: 1 μM, replicates: in singlicate; n = 1
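Note: KINOMEscan kinase panel screen.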

Point of comparison: `NCCC(NC(=O)c1cc(Br)c(-c2ccnc3[nH]ccc23)s1)c1ccccc1.O=C(O)C(F)(F)F.O=C(O)C(F)(F)F` (stereo not drawn) [GSK1307810], “%Inh” value 100%. Against it:
- N#CC1(c2cccc(C(=O)Nc3cccc(Oc4ccc5nc(NC(=O)C6CC6)sc5n4)c3)c2)CC1 — lower, 35%
- Cc1ccc(C)c(NC(=O)Nc2ccc(C)c(-c3ccc(C(=O)Nc4ccncc4)cc3)c2)c1 [GSK1398473] — lower, 4%
- O=C(Nc1n[nH]c2nc(-c3ccccc3O)ccc12)C1CC1 [SB-711880] — lower, 0%
- CCn1c(-c2nonc2N)nc2c(-c3ccccc3)ncc(OCCCN)c21.O=C(O)C(F)(F)F.O=C(O)C(F)(F)F [GSK260205] — lower, 1%
- Cl.Cl.NC(CNC(=O)c1cc(Br)c(-c2ccnc3[nH]ccc23)s1)c1ccccc1 (stereo not drawn) [GSK1322949] — lower, 60%
- CCOc1nccc(-c2c(-c3ccc(F)cc3)ncn2C2CCNCC2)n1 [SB-249175] — lower, 25%
- COc1cccc2c(-c3ccncc3)c(-c3ccc(F)cc3)nn12 [GW468513] — lower, 42%
- CC(C)c1nc(-c2cccc(NS(=O)(=O)c3c(F)cccc3F)c2)c(-c2ccnc(Nc3ccc(N4CCOCC4)nc3)n2)s1.Cl [GSK1723980] — lower, 6%
- O=C(Nc1n[nH]c2cc(-c3cccs3)ccc12)C1CC1 [SB-731284] — lower, 15%
- Cc1ccc(NC(=O)c2cccc(N3CCCCC3)c2)cc1-c1ccc(C(=O)NCC2CC2)cc1 [GSK1917008] — lower, 10%
- Cl.O=C(Nc1ccc(Oc2ccc3[nH]c(NC(=O)c4ccco4)nc3c2)cc1)Nc1cc(C(F)(F)F)ccc1F [GW683134] — lower, 86%
- Cn1cc(-c2ccc3c(c2)CCN3C(=O)Cc2cc(F)cc(C(F)(F)F)c2)c2c(N)ncnc21 [GSK2635225] — lower, 91.8%
- COc1cc(Nc2nccc(N3CCC(NS(=O)(=O)c4ccc(NC(C)=O)cc4)CC3)n2)cc(OC)c1OC [GSK1379825] — lower, 31%
- O=C1NC(=O)C(c2ccccc2Cl)=C1Nc1cccc(Cl)c1 [SB-342409] — lower, 0%
- Cc1cc(-c2ccnc(Nc3cccc(C#N)c3)n2)cc(C)c1O [GSK1440913] — lower, 30%
- CC(C)NCC(Cc1ccccc1)NC(=O)c1cc(Br)c(-c2ccnc3[nH]ccc23)s1.Cl.Cl (stereo not drawn) [GSK1383281] — lower, 34%
- Nc1ncc(-c2ccc3nccc(-c4ccncc4)c3c2)cc1S(=O)(=O)N1CCCCC1 [GSK1693850] — lower, 45%
- COc1cc(Nc2ccnc3cc(-c4ccncc4)ccc23)cc(OC)c1OC.Cl [GW494610] — lower, 43%
- COC(=O)Nc1nc2ccc(Oc3ccc(NC(=O)Nc4cc(C(F)(F)F)ccc4F)cc3)cc2[nH]1.Cl [GW654607] — lower, 84%
- c1ccc(Oc2ccc(Nc3ccnc4cc(-c5ccc(CN6CCCCC6)o5)ccc34)cc2)nc1 [GW567143] — lower, 14%
- COc1cccc(CC(=O)N2CCc3cc(-c4cn(C)c5ncnc(N)c45)ccc32)c1 [GSK2608899] — lower, 96.6%
- COc1ccc(C)c(Nc2ccnc(Nc3ccc(-c4cnc[nH]4)cc3)n2)c1.Cl [GW784041] — lower, 35%
- CCNC(=O)/C=C/c1n[nH]c2cc(Sc3ccccc3C(=O)NC)ccc12 — lower, 20%
- Cl.N#CCc1ccc(Nc2nccc(Nc3ccc(Oc4ccccc4)cc3)n2)cc1 [GW639905] — lower, 0%
- CC(=O)Nc1cn2nc(Oc3cccc(NC(=O)c4cccc(C(F)(F)F)c4)c3)ccc2n1 — lower, 70%
- CCNc1nccc(-c2c(-c3ccc(F)cc3)ncn2C2CCN(C)CC2)n1 — lower, 0%
- COC(=O)Nc1nc2cc(Oc3ccc(NC(=O)Nc4cccc(SC)c4)cc3)ccc2[nH]1.Cl [GW697999] — lower, 47%
- Fc1cc(Cl)ccc1Nc1ccnc2cc(-c3ccc(CN4CCOCC4)o3)ccc12 [GW560109] — lower, 0%
- Cc1ccc(O)cc1Nc1ccnc2cc(-c3ccc(CN4CCCCC4)o3)ccc12 [GW557777] — lower, 0%
- CCn1cnc2c(NCc3ccccc3)ncnc21 [SKF-96418] — lower, 40%
- CN(c1ccc(F)c(NC(=O)c2cccc(OC(C)(C)C#N)c2Cl)c1)c1ccc2nc(NC(=O)C3CC3)sc2n1 — lower, 2%
- Cn1cc(-c2ccc3c(c2)CCN3C(=O)Cc2cc(F)cc(F)c2F)c2c(N)ncnc21 [GSK2634140] — lower, 88%
